# Measured values taken from PubChem BioAssay.
# Values joined by “and” are separate entries in the source; they are usually repeats but may differ in a detail not shown here. Identical values can stand only once. Inconclusive results are not listed. For some assays here: Results with a measured potency or affinity are listed apart. Active and inactive are the calls of the source. Unless noted, how the calls were made is not given here.
# How the values were obtained:
# [1] = antimalarial activity against Dd2 strain (AID 2302;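 active means growth inhibition above 50% at the single 2 µM test dose, taken to imply half-maximal potency below 2 µM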;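 further: 0% = DMSO untreated growth and 100% = chloroquine plus artemisinin killed control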); conditions: P. falciparum Dd2 in RBCs, LDH growth readout, 72 h; at 2 µM; stronger effect = higher value
# [2] = HepG2 cytotoxicity, primary screen, cytotoxicity control for P. falciparum antimalarial project, cell-based, ATP luminescence (AID 2303;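 active means inhibition above 50%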;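 further: 0% = DMSO wells and 100% = digitonin-killed cells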); conditions: HepG2 viability, 24-48 h, at 10 µM, stronger effect = higher value
# [3] = target: L-lactate dehydrogenase (Plasmodium falciparum (isolate CDC / Honduras)) (UniProt Q27743); experiment: PfLDH activity inhibition – cell lysate, 3D7 strain, counter-screen for P. falciparum growth inhibition project (AID 2304);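 further: 0% = vehicle and 100% = reference inhibitor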; conditions: P. falciparum 3D7 crude extract, LDH APAD/NBT absorbance; at 2 µM; stronger effect = higher value
# L-lactate dehydrogenase (Plasmodium falciparum (isolate CDC / Honduras)), sequence (Q27743 whole entry, looked up): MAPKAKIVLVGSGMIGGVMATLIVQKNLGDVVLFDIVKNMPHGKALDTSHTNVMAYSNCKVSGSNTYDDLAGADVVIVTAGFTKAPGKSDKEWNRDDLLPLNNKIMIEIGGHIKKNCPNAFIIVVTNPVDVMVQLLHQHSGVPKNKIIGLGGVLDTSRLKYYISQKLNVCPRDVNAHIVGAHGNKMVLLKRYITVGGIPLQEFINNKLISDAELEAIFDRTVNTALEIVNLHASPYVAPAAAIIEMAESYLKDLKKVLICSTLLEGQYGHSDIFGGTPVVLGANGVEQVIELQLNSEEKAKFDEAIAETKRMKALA
# [4] = inhibition of 3D7 malaria parasite growth – strain 3D7 (AID 2306);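 further: 0% = DMSO wells and 100% = chloroquine plus artemisinin control wells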; conditions: P. falciparum 3D7 erythrocytic growth, LDH absorbance, 72 h; at 2 µM; stronger effect = higher value
# [5] = target: Calcium-dependent protein kinase 1 (Plasmodium falciparum (isolate 3D7)) (UniProt P62344); experiment: PfCDPK1 kinase inhibitors, biochemical, TCAMS library (AID 1159585; cut-off not given, nearly all actives have IC50 up to about 0.98 µM;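 further: inhibitors leave more ATP so luminescence rises with inhibition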); conditions: recombinant PfCDPK1, Kinase-Glo ATP depletion luminescence
# Calcium-dependent protein kinase 1 (Plasmodium falciparum (isolate 3D7)), sequence (P62344 whole entry, looked up): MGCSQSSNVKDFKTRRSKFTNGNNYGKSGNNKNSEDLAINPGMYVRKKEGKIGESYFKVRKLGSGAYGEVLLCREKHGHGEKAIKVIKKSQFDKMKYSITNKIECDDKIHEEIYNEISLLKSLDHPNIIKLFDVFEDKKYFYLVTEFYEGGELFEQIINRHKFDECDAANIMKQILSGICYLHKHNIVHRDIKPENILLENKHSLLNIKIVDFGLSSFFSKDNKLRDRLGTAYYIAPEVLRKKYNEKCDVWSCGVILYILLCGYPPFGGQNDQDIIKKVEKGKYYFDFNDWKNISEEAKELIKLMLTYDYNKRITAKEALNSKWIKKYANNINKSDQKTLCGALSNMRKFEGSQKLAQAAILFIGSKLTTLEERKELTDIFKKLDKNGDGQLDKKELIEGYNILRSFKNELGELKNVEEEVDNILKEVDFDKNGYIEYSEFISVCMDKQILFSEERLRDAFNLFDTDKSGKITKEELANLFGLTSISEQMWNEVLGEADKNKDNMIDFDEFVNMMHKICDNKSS
# [6] = target: Plasmodium falciparum protein kinase 6 (PK6, PF3D7_1337100) (UniProt Q8IDW1); experiment: PfPK6 kinase inhibitors, biochemical, TCAMS library (AID 1159586); conditions: recombinant PfPK6, Kinase-Glo ATP depletion luminescence
# Plasmodium falciparum protein kinase 6 (PK6, PF3D7_1337100), sequence (Q8IDW1 1-305): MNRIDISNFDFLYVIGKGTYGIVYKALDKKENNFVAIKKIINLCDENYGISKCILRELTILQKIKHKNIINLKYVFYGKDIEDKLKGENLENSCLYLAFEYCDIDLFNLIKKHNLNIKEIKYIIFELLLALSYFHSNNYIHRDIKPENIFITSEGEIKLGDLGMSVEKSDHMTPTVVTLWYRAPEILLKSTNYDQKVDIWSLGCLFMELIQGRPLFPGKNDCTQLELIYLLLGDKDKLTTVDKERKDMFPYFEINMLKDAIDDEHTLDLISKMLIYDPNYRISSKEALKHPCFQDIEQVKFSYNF
# [7] = target: Protein kinase 7 (PK7), Plasmodium falciparum 3D7 (PF3D7_0213400) (UniProt Q7YTF7); experiment: inhibition of Plasmodium PK7 catalytic activity – biochemical, TCAMS antimalarial set, Kinase-Glo luminescence (AID 1159587); conditions: recombinant PfPK7, Kinase-Glo ATP depletion luminescence
# Protein kinase 7 (PK7), Plasmodium falciparum 3D7 (PF3D7_0213400), sequence (Q7YTF7 1-343): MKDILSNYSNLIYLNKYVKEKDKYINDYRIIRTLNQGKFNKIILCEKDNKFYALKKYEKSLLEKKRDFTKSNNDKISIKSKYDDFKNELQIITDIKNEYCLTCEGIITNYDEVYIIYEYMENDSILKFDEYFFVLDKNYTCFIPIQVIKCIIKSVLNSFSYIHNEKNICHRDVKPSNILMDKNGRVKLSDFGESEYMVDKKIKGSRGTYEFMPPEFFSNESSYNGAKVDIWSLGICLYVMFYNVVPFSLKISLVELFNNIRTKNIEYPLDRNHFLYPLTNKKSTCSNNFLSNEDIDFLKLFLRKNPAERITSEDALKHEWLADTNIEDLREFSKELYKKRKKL
# [8] = target: Calcium-dependent protein kinase 4 (Plasmodium falciparum (isolate 3D7)) (UniProt Q8IBS5); experiment: PfCDPK4 kinase inhibitors, biochemical, TCAMS library (AID 1159588; cut-off not given, nearly all actives have IC50 up to about 0.91 µM); conditions: recombinant PfCDPK4, Kinase-Glo ATP depletion luminescence
# Calcium-dependent protein kinase 4 (Plasmodium falciparum (isolate 3D7)), sequence (Q8IBS5 whole entry, looked up): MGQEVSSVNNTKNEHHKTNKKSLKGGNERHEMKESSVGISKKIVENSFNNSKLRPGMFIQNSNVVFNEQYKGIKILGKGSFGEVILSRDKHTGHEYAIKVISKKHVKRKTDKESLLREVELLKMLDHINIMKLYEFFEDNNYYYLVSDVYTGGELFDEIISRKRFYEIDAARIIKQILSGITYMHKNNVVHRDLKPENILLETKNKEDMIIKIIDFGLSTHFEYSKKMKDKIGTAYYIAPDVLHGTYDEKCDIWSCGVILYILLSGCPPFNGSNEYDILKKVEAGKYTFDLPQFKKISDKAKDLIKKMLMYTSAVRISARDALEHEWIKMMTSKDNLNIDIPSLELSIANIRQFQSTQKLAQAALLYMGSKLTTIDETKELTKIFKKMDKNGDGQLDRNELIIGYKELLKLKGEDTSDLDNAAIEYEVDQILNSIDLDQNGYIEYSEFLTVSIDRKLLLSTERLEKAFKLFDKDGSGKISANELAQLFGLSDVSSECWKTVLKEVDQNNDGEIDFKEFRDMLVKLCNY
# [9] = tested on: Aerobactin synthetase IucA (Klebsiella pneumoniae); experiment: IucA aerobactin synthetase inhibitors, biochemical, Tocris library, absorbance (AID 1345561); conditions: purified IucA enzyme assay, absorbance (OD) read-out; stronger effect = lower value;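 tested at 8 µM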;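 further: 100% = enzyme without compound and 0% = no enzyme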
# [10] = sensitizers of A549 cells to miR-34 induction, primary screen, imaging, A549 dox-inducible miR-34, nuclei and caspase counts (AID 1347080;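 active means compounds whose cell count with miR-34 switched on is under 0.7 times the count with it off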); conditions: A549 miR-34 inducible, Hoechst nuclei count, 48 h
# [11] = viability rescue of complex I mutant cybrids, primary screen, cell-based, galactose medium, ATP luminescence (AID 1645843;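 active means z-score of at least 1.8 in each of two replicates, scored against plate mean and spread of sample wells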;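 further: positive z means more ATP and so rescue of galactose-driven cybrid death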); conditions: complex I mutant cybrid cells, 72 h, stronger effect = higher value
# [12] = growth inhibition of DIPG glioma cells, dose response, cell-based, SU-DIPG-XVII, MIPE5.0, CellTiter-Glo, qHTS (AID 1347060; cut-off not given, nearly all actives have AC50 up to about 26 µM;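 further: cells exposed to compound for 48 hours before viability readout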); conditions: SU-DIPG-XVII viability, CellTiter-Glo ATP luminescence
# [13] = growth inhibition of DIPG glioma cells, dose response, cell-based, SU-DIPG-IV, MIPE4.0, CellTiter-Glo, qHTS (AID 1347063; cut-off not given, nearly all actives have AC50 up to about 30 µM;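 further: compound exposure lasted 48 hours before the viability readout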); conditions: SU-DIPG-IV viability, CellTiter-Glo ATP luminescence
# [14] = growth inhibition of DIPG glioma cells, dose response, cell-based, SU-DIPG-XIII, MIPE5.0, CellTiter-Glo, qHTS (AID 1347064; cut-off not given, nearly all actives have AC50 up to about 23 µM;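 further: cells exposed to compound for 48 hours before the viability read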); conditions: SU-DIPG-XIII viability, CellTiter-Glo ATP luminescence
# [15] = viability loss in pontine glioma line – cell-based, SU-DIPG-XXV, MIPE5.0, CellTiter-Glo, qHTS, dose response (AID 1347065; cut-off not given, nearly all actives have AC50 up to about 26 µM;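 further: cells exposed to compound for 48 hours before ATP readout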); conditions: CellTiter-Glo ATP luminescence
# [16] = SU-DIPG-VI glioma cell viability, MIPE4.0 library, CellTiter-Glo luminescence, qHTS (AID 1347066; cut-off not given, nearly all actives have AC50 up to about 30 µM;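 further: cells exposed to compound for 48 hours before readout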); conditions: CellTiter-Glo ATP luminescence
# [17] = JHH-DIPG-1 glioma cell viability, MIPE5.0 library, CellTiter-Glo luminescence, qHTS (AID 1347067; cut-off not given, nearly all actives have AC50 up to about 26 µM;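 further: cells exposed to compound for 48 hours before readout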); conditions: JHH-DIPG-1 glioma viability, CellTiter-Glo ATP luminescence
# [18] = modifiers of HSF1 nuclear foci, imaging, Selleck Cancer Library (AID 1347162; in the data active means plate-normalised HSF1 focus index below about 0.46); conditions: human cells, at 10 µM; SSMD: measured here: HSF1 foci SSMD mean; cell count: measured here: cell number; plate-normalised HSF1 focus index: stronger effect = lower value
# [19] = survival rescue of mitochondrial mutant cells in low glucose, primary screen, MELAS cybrids, Rieske KO mouse fibroblasts, CellTiter-Glo (AID 1508586;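 active means mean z-score across replicates of 1.96 or higher in either the MELAS or the Rieske mutant cell line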;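 further: z relative to plate mean and SD of compound and empty wells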)
# [20] = ovarian cancer cell viability with rucaparib, profiling panel, oncology-focused library, rucaparib conditional (AID 1508598;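 active means normalized viability below 100% at a tested concentration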); conditions: patient-derived ovarian cancer cells, CellTiter-Glo viability, 144 h, stronger effect = lower value
# [21] = stronger effect = lower value, cell number ratio, induced over uninduced
# [22] = measured here: relative caspase fold change +Dox/-Dox
# [23] = measured here: total cells with miR-34 induction, stronger effect = lower value
# [24] = measured here: total cells without miR-34 induction
smiles,measurement,setting,value
Cc1[nH]c(C)c(-c2ccc(Oc3ccc(OC(F)(F)F)cc3)cc2)c(=O)c1Br,growth inhibition,[1],95% (active) and 97% (active)
same,inhibition,[2],-4% (inactive) and -1% (inactive)
same,inhibition,[3],1% (inactive) and 2% (inactive)
same,growth inhibition,[4],96% (active)
same,outcome,[5],inactive
same,outcome,[6],inactive
same,outcome,[7],inactive
same,outcome,[8],inactive
CC(C)CNCc1cccc(-c2ccc(CNC3CCN(Cc4ccccc4)CC3)cc2)c1,growth inhibition,[1],99% (active)
same,inhibition,[2],44% (inactive)
same,inhibition,[3],3% (inactive)
same,growth inhibition,[4],100% (active)
same,outcome,[5],inactive
same,outcome,[6],inactive
same,outcome,[7],inactive
same,outcome,[8],inactive
CC1(C)C(=O)NC2=C1C(=O)C(=O)c1ccccc12,inhibition,[2],-8% (inactive)
same,inhibition,[3],1% (inactive)
same,growth inhibition,[4],93% (active)
same,outcome,[5],inactive
same,outcome,[6],inactive
same,outcome,[7],inactive
same,outcome,[8],inactive
same,remaining activity,[9],80.1% (inactive)
same,fold change,[10]; [21],0.672 (active)
same,fold change,[10]; [22],1.77
same,cell count,[10]; [23],1170
same,cell count,[10]; [24],1740
same,z-score,[11],-0.705 (inactive)
O=C(NCCCCN1CCC(c2ccc(OC(F)(F)F)cc2)CC1)c1ccc(NC(=O)c2ccc(Cl)cc2)cc1,growth inhibition,[1],98% (active)
same,inhibition,[2],24% (inactive)
same,inhibition,[3],-3% (inactive)
same,growth inhibition,[4],99% (active)
same,outcome,[5],inactive
same,outcome,[6],inactive
same,outcome,[7],inactive
same,outcome,[8],inactive
CC1(C)N=C(N)N=C(N)N1c1ccc2ccccc2c1,growth inhibition,[1],-1% (inactive)
same,inhibition,[2],48% (inactive)
same,inhibition,[3],-2% (inactive)
same,growth inhibition,[4],95% (active)
same,outcome,[5],inactive
same,outcome,[6],inactive
same,outcome,[7],inactive
same,outcome,[8],inactive
O=C(Nc1ccc(CN2CCN(S(=O)(=O)c3ccc(Cl)s3)CC2)cc1)c1cccs1,growth inhibition,[1],87% (active)
same,inhibition,[2],14% (inactive)
same,inhibition,[3],2% (inactive)
same,growth inhibition,[4],92% (active)
same,outcome,[5],inactive
same,outcome,[6],inactive
same,outcome,[7],inactive
same,outcome,[8],inactive
Cc1cnc(N)c(/C=C/c2cncc(C(=O)NCCc3ccc(Cl)cc3Cl)c2)c1,growth inhibition,[1],100% (active)
same,inhibition,[2],2% (inactive)
same,outcome,[5],inactive
same,outcome,[6],inactive
same,outcome,[7],inactive
same,outcome,[8],inactive
FC(F)c1nc2ccccc2n1-c1nc(N2CCOCC2)nc(N2CCOCC2)n1,growth inhibition,[1],99% (active)
same,inhibition,[2],47% (inactive)
same,inhibition,[3],-2% (inactive)
same,growth inhibition,[4],99% (active)
same,outcome,[5],inactive
same,outcome,[6],inactive
same,outcome,[7],inactive
same,outcome,[8],inactive
same,AC50,[12],742 nM (active)
same,AC50,[13],235 nM (active)
same,AC50,[14],833 nM (active)
same,AC50,[15],417 nM (active)
same,AC50,[16],3320 nM (active)
same,AC50,[17],2950 nM (active)
same,fold change,[10]; [21],0.814 (inactive)
same,fold change,[10]; [22],0.918
same,cell count,[10]; [23],1920
same,cell count,[10]; [24],2350
same,SSMD,[18],-0.274
same,cell count,[18],6850
same,plate-normalised HSF1 focus index,[18],0.994 (inactive)
same,z-score,"[19]; MELAS cybrid survival, CellTiter-Glo 48 h, stronger effect = higher value",2.99 (active)
same,z-score,"[19]; Rieske KO mouse fibroblast survival, CellTiter-Glo 72 h",-0.193
same,viability,"[20]; at 0.000305 µM, OCI-C5x cells, with rucaparib 10 µM, 100% = cells with rucaparib alone",125% (inactive)
same,viability,"[20]; at 0.000305 µM, OCI-C5x cells, without rucaparib",124% (inactive)
same,viability,"[20]; at 0.000305 µM, OCI-P5x cells, with rucaparib 20 µM, 100% = cells with rucaparib alone",88.5% (active)
same,viability,"[20]; at 0.000305 µM, OCI-P5x cells, without rucaparib",82.7% (active)
same,viability,"[20]; at 0.00122 µM, OCI-C5x cells, without rucaparib",119% (inactive)
same,viability,"[20]; at 0.00122 µM, OCI-P5x cells, with rucaparib 20 µM, 100% = cells with rucaparib alone",75.5% (active)
same,viability,"[20]; at 0.00122 µM, OCI-P5x cells, without rucaparib",34.1% (active)
same,viability,"[20]; at 0.00488 µM, OCI-C5x cells, with rucaparib 10 µM, 100% = cells with rucaparib alone",115% (inactive)
same,viability,"[20]; at 0.00488 µM, OCI-C5x cells, without rucaparib",120% (inactive)
same,viability,"[20]; at 0.00488 µM, OCI-P5x cells, with rucaparib 20 µM, 100% = cells with rucaparib alone",93.4% (active)
same,viability,"[20]; at 0.00488 µM, OCI-P5x cells, without rucaparib",97.4% (active)
same,viability,"[20]; at 0.0195 µM, OCI-C5x cells, with rucaparib 10 µM, 100% = cells with rucaparib alone",122% (inactive)
same,viability,"[20]; at 0.0195 µM, OCI-C5x cells, without rucaparib",116% (inactive)
same,viability,"[20]; at 0.0195 µM, OCI-P5x cells, with rucaparib 20 µM, 100% = cells with rucaparib alone",94.1% (active)
same,viability,"[20]; at 0.0195 µM, OCI-P5x cells, without rucaparib",90.9% (active)
same,viability,"[20]; at 0.0781 µM, OCI-C5x cells, with rucaparib 10 µM, 100% = cells with rucaparib alone",126% (inactive)
same,viability,"[20]; at 0.0781 µM, OCI-C5x cells, without rucaparib",117% (inactive)
same,viability,"[20]; at 0.0781 µM, OCI-P5x cells, with rucaparib 20 µM, 100% = cells with rucaparib alone",89.9% (active)
same,viability,"[20]; at 0.0781 µM, OCI-P5x cells, without rucaparib",93% (active)
same,viability,"[20]; at 0.313 µM, OCI-C5x cells, with rucaparib 10 µM, 100% = cells with rucaparib alone",128% (inactive)
same,viability,"[20]; at 0.313 µM, OCI-C5x cells, without rucaparib",111% (inactive)
same,viability,"[20]; at 0.313 µM, OCI-P5x cells, with rucaparib 20 µM, 100% = cells with rucaparib alone",88.2% (active)
same,viability,"[20]; at 0.313 µM, OCI-P5x cells, without rucaparib",84.5% (active)
same,viability,"[20]; at 1.25 µM, OCI-C5x cells, with rucaparib 10 µM, 100% = cells with rucaparib alone",107% (inactive)
same,viability,"[20]; at 1.25 µM, OCI-C5x cells, without rucaparib",126% (inactive)
same,viability,"[20]; at 1.25 µM, OCI-P5x cells, with rucaparib 20 µM, 100% = cells with rucaparib alone",42% (active)
same,viability,"[20]; at 1.25 µM, OCI-P5x cells, without rucaparib",62.9% (active)
same,viability,"[20]; at 5 µM, OCI-C5x cells, with rucaparib 10 µM, 100% = cells with rucaparib alone",25.2% (active)
same,viability,"[20]; at 5 µM, OCI-C5x cells, without rucaparib",45.8% (active)
same,viability,"[20]; at 5 µM, OCI-P5x cells, with rucaparib 20 µM, 100% = cells with rucaparib alone",8.53% (active)
same,viability,"[20]; at 5 µM, OCI-P5x cells, without rucaparib",15.4% (active)
